From PubChem BioAssay (NCATS)
Values without a mark were called inactive. Records with an inconclusive call do not appear. Where a call stands in place of a potency, no number is given. Active and inactive are the calls of the source. Unless noted, calls follow the shape of the dose curve; as a rule, active = well fitted curve in the direction sought with a large enough effect; inconclusive = small, poorly fitted or top-dose-only effect, or another doubt; inactive = no such curve, though single readings can be large; an effect the other way counts as inactive or inconclusive.

Experiments:
[1] = target: Rap guanine nucleotide exchange factor 3 (Homo sapiens) (UniProt O95398); test: Confirmatory qHTS for antagonist of cAMP-regulated guanine nucleotide exchange factor 3 (EPAC1) (AID 1645880); also: nearly all actives have a fitted effect of over 55% in size; also: potency is read from the fitted curve at half-maximal effect
Sequence of Rap guanine nucleotide exchange factor 3 (Homo sapiens) (O95398 whole entry, looked up): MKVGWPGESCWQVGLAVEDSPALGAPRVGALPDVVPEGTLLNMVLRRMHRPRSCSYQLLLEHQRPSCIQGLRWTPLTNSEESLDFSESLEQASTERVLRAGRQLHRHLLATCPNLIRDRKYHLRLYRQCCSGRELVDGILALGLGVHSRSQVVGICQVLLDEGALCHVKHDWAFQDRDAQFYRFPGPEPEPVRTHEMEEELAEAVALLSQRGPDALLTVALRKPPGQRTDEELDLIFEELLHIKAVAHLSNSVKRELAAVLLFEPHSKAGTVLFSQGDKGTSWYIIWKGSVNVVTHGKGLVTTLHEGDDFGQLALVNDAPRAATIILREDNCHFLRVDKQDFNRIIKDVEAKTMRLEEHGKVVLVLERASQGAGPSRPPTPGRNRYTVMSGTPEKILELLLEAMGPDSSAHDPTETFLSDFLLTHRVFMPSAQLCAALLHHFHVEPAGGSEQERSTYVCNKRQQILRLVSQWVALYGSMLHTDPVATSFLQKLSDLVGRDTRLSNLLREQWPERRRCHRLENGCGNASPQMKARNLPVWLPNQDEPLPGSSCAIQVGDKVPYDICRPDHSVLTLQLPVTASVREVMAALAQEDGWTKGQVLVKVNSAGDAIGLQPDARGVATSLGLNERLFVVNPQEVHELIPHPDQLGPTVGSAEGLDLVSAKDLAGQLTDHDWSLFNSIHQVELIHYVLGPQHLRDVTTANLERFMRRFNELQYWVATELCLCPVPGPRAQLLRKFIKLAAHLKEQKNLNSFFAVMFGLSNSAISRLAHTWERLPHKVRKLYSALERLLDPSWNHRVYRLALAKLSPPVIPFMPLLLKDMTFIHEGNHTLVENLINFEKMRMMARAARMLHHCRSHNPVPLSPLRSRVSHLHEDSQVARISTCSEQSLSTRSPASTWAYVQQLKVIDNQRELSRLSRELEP
Procedure, shortened: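 Released BODIPY-GDP fluoresces less than Rap1-bound BODIPY-GDP; the signal is followed at 480/540 nm at 5-min intervals over 30 min, after 5 min at room temperature. Reactions contain 100 nM EPAC1, 250 nM RAP1B-BODIPY-GDP and 50 uM GDP; results are normalized to ATA and DMSO.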

[2] = target: Rap guanine nucleotide exchange factor 3 (Homo sapiens) (UniProt O95398); test: Confirmatory qHTS for agonist of cAMP-regulated guanine nucleotide exchange factor 3 (EPAC1) (AID 1645881);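 also: EPAC1 catalysed release of BODIPY-GDP from Rap1B seen as fluorescence loss; nearly all actives have a fitted effect of over 75% in size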
[3] = target: Rap guanine nucleotide exchange factor 4 (Homo sapiens) (UniProt Q8WZA2); test: Confirmatory qHTS for agonist of cAMP-regulated guanine nucleotide exchange factor 4 (EPAC2) (AID 1645884);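 also: nucleotide exchange releases bodipy-GDP from Rap1 and this lowers its fluorescence; nearly all actives have a fitted effect of over 65% in size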
Sequence of Rap guanine nucleotide exchange factor 4 (Homo sapiens) (Q8WZA2 whole entry, looked up): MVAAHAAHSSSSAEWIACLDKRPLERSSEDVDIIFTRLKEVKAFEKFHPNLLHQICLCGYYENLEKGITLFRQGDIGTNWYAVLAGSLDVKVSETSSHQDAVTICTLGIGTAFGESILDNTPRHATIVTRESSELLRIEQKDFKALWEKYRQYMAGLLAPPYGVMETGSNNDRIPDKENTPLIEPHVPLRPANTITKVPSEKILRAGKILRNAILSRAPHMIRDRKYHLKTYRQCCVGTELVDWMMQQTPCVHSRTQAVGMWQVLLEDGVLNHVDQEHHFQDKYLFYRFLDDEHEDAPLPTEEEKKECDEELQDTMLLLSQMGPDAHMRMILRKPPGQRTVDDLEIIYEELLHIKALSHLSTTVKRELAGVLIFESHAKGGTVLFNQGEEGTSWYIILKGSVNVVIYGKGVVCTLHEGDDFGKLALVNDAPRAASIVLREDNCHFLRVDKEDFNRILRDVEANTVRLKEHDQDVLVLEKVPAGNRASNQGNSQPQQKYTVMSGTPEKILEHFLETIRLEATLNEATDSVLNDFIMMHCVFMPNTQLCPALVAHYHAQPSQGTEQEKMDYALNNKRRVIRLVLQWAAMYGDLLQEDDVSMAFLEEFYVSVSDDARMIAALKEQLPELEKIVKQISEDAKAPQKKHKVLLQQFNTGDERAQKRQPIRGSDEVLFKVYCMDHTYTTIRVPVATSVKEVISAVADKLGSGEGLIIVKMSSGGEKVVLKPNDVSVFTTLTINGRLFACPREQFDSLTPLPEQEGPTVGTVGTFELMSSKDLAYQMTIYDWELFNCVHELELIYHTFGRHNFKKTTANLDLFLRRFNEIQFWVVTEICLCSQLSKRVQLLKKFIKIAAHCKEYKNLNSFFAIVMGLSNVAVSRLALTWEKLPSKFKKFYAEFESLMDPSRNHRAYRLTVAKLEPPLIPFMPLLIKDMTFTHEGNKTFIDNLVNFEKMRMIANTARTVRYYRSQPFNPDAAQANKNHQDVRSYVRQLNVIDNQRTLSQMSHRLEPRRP

[4] = Confirmation and Secondary Assay for Modulators of Hemoglobin Beta Chain Splicing at IVS2 654 locus (AID 910)
Procedure, shortened: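 HeLa cells stably carrying EGFP interrupted by mutant beta-globin IVS2-654 intron (CMV-driven) were treated with compound for 2 days at 37C; corrected splicing was scored as total peak GFP intensity per well (488 nm excitation, 500-520 nm emission).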

[5] = Confirmation and Secondary Assay for Modulators of Hemoglobin Beta Chain Splicing at IVS2 705 locus (AID 930);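 also: HeLa cells stably expressing the EGFP-705 splicing reporter; GFP fluorescence per well restored by corrected splicing of the IVS2-705 intron in EGFP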
Procedure, shortened: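 Read-out: total peak GFP fluorescence per well (488 nm excitation, 500-520 nm emission) by laser-scanning cytometry. Cells: HeLa EGFP-705 splicing reporter, 2 days compound exposure in Optimem/2% FCS.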

[6] = target: Rap guanine nucleotide exchange factor 4 (Homo sapiens) (UniProt Q8WZA2); test: Confirmatory qHTS for antagonist of cAMP-regulated guanine nucleotide exchange factor 4 (EPAC2) (AID 1645885); also: nearly all actives have a fitted effect of over 25% in size; also: potency is read from the fitted curve at half-maximal effect
[7] = target: Cytochrome P450 3A4 (Homo sapiens) (UniProt P08684); test: qHTS Assay for Inhibitors and Substrates of Cytochrome P450 3A4 (AID 884); also: nearly all actives have a fitted effect of over 50% in size; also: potency is read from the fitted curve at half-maximal effect
Sequence of Cytochrome P450 3A4 (Homo sapiens) (P08684 whole entry, looked up): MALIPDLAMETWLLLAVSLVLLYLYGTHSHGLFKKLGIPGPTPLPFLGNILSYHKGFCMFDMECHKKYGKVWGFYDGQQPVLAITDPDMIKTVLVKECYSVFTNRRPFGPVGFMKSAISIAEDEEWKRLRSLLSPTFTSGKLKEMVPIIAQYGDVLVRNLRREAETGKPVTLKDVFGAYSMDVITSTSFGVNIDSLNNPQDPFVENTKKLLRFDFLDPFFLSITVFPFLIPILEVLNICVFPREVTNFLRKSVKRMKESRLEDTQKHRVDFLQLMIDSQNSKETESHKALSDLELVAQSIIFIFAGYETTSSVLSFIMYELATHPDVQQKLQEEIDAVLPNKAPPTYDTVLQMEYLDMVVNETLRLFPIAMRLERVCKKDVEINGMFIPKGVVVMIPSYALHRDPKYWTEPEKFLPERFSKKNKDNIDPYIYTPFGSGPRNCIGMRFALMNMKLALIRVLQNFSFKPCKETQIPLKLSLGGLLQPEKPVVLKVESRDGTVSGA
Procedure, shortened: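 Luminescent readout of luciferin produced by CYP3A4 (20 nM) dealkylation of Luciferin-PPXE, 25 uM (its KM). NADPH-driven reaction ran 60 min at RT after 10 min compound preincubation; data scaled to 57 uM ketoconazole as 100% inhibition.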

[8] = target: Cytochrome P450 2D6 (Homo sapiens) (UniProt P10635); test: qHTS Assay for Inhibitors and Substrates of Cytochrome P450 2D6 (AID 891); also: nearly all actives have a fitted effect of over 60% in size; also: potency is read from the fitted curve at half-maximal effect;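 as to activity change, negative = inhibition: luciferin methyl ether substrate demethylated by CYP2D6 with NADPH regeneration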
Sequence of Cytochrome P450 2D6 (Homo sapiens) (P10635 whole entry, looked up): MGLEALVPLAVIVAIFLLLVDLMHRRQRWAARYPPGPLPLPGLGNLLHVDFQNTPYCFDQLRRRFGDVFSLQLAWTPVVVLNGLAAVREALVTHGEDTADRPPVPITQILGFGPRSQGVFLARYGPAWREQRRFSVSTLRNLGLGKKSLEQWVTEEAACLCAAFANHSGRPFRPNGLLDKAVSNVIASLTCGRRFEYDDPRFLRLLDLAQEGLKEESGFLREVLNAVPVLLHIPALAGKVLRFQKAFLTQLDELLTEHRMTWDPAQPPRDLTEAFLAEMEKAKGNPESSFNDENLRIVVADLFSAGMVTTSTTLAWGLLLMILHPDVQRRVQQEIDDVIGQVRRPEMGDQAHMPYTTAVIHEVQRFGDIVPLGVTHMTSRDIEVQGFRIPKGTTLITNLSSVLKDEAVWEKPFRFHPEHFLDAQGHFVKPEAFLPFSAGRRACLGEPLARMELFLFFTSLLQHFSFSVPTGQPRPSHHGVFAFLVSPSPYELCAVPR
Procedure, shortened: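 Luminescent read-out of luciferin formed by 5 nM human CYP2D6 demethylating 30 uM Luciferin-ME EGE (Km level) over 60 min at room temperature after NADPH regeneration addition. Data normalized to full inhibition by 1.43 uM quinidine.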

[9] = qHTS Assay for Identification of Small Molecule Agonists for Thrombopoietin (TPO) Signaling Pathway (AID 917); also: potency is read from the fitted curve at half-maximal effect
Procedure, shortened: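 Stimulation at the TPO EC50 (26 pM final) was used to detect activators. Ba/F3 mouse cells bearing human TPO receptor and a luciferase reporter under the Glycoprotein IIb promoter were exposed to compounds for 24 hrs at 37 C.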

[10] = target: Muscarinic acetylcholine receptor M1 (Rattus norvegicus) (UniProt P08482); test: qHTS Assay for Antagonists of Acetylcholine Muscarinic M1 Receptor: Kinetic Measurement of Intracellular Calcium Response (AID 943); also: nearly all actives have a fitted effect of over 75% in size; also: potency is read from the fitted curve at half-maximal effect;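 as to activity change, negative = inhibition: Fluo-4 calcium signal as peak divided by basal fluorescence over 4 min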
Sequence of Muscarinic acetylcholine receptor M1 (Rattus norvegicus) (P08482 whole entry, looked up): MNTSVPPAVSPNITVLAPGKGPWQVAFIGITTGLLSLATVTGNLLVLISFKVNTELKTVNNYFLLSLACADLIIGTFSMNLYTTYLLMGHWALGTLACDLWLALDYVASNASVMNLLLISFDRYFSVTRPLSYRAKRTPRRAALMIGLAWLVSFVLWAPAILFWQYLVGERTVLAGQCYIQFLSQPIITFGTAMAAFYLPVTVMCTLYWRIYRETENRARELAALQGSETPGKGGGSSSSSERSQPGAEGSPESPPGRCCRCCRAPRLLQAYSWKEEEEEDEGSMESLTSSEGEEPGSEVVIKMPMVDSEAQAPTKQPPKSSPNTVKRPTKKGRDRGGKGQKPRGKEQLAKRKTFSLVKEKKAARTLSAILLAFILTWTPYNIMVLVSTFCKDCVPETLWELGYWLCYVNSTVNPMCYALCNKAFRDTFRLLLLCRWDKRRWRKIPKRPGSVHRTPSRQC
Procedure, shortened: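 Antagonism is measured as inhibition of the carbachol-evoked calcium rise in CHO cells transfected with rat M1. Cells are dye-loaded, exposed to compound for 10 min, then stimulated with 100 nM carbachol (EC80).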

[11] = target: Muscarinic acetylcholine receptor M1 (Rattus norvegicus) (UniProt P08482); test: qHTS Assay for Antagonists of Acetylcholine Muscarinic M1 Receptor: Measurement of IP-One Response (AID 944); also: nearly all actives have a fitted effect of over 75% in size
Procedure, shortened: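 Antagonist mode with rat M1 receptor transfected into CHO cells. Compound is added first for 10 min, carbachol at its EC80 follows for 30 min, and lysis reagents then allow TR-FRET detection of accumulated IP1.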

[12] = AP1 Signaling Pathway (AID 357; active = well fitted curve in either direction with a large enough effect, not every such curve was filed as active;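 also: ME-180 reporter cells stimulated with EGF at its EC50 level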); settings: ME-180 (cervical carcinoma) AP-1-bla reporter, EGF-induced, beta-lactamase ratio, 5 h
Procedure, shortened: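 Titration-series screen for positive or negative modulators of EC50 EGF-induced signaling in ME-180 cells carrying an AP-1-driven beta-lactamase reporter. After 5 hours at 37 degrees Celsius, CCF4 460nm/530nm emission ratio gave %Activity; AC50 values derived.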

[13] = target: Glutathione peroxidase 1 (Homo sapiens) (UniProt P07203); test: Primary qHTS Assay for Inhibitors of Recombinant Selenoprotein Glutathione Peroxidase 1 (GPX1) (AID 1845191); also: nearly all actives have a fitted effect of over 65% in size
Sequence of Glutathione peroxidase 1 (Homo sapiens) (P07203 whole entry, looked up): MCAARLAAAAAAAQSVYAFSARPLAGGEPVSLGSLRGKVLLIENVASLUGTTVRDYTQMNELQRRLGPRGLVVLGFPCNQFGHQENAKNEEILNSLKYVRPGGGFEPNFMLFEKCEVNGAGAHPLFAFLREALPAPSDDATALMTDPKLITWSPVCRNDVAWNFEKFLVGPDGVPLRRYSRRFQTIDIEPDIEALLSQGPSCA
Procedure, shortened: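 GPX1 10 nM, GR 100 nM, GSH 1 mM, NADPH 0.5 mM, CHP 0.5 mM (final). 30-min cpd preincubation, RT. Ex340/Em450 read t=0, t=15 min.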

[14] = target: DNA repair nuclease/redox regulator APEX1 (Homo sapiens) (UniProt P27695); test: qHTS Validation Assay for Inhibitors of the Human Apurinic/apyrimidinic Endonuclease 1 (APE1) (AID 1705;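 also: TAMRA fluorescence gain over two minutes as APE1 cuts a quenched THF abasic duplex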)
Sequence of DNA repair nuclease/redox regulator APEX1 (Homo sapiens) (P27695 whole entry, looked up): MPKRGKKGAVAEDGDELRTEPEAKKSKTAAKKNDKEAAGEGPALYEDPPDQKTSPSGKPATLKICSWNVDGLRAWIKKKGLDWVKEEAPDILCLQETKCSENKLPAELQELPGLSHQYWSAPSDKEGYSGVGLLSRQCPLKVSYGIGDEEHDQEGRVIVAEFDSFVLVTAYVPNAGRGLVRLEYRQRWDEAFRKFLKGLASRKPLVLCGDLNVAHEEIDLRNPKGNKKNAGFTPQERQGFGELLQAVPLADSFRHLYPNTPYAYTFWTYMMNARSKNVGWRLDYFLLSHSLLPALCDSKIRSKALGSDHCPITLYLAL
Procedure, shortened: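 Fluorogenic double-stranded THF abasic-site substrate (5'-TAMRA/3'-BHQ-2), 50 nM final. Enzyme preincubated with compound 15 min at room temperature, then substrate added. Kinetic fluorescence (ex 525/em 598 nm) read three times at 60 s intervals; activity taken as third-minus-first read difference.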

[15] = Counterscreen for APE1 Inhibitors: Fluorescent Dye Displacement Validation Assay (AID 1707)
Procedure, shortened: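 Endpoint fluorescence read at 480 nm excitation / 540 nm emission; DNA-binding compounds lower signal by displacing 250 nM Thiazole Orange from 50 nM dsDNA containing a tetrahydrofuran abasic site, Tris-HCl pH7.5 buffer with NaCl and MgCl2.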

[16] = qHTS for differential inhibitors of proliferation of Plasmodium falciparum line W2 (AID 1883); settings: Potency: Plasmodium falciparum W2 proliferation inhibition;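 also: parasites grown with compound for 72 h before lysis and staining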
[17] = target: ATP-dependent DNA helicase Q1 (Homo sapiens) (UniProt P46063); test: qHTS Validation Assay for Inhibitors of RecQ-Like Dna Helicase 1 (RECQ1) (AID 2353)
Sequence of ATP-dependent DNA helicase Q1 (Homo sapiens) (P46063 whole entry, looked up): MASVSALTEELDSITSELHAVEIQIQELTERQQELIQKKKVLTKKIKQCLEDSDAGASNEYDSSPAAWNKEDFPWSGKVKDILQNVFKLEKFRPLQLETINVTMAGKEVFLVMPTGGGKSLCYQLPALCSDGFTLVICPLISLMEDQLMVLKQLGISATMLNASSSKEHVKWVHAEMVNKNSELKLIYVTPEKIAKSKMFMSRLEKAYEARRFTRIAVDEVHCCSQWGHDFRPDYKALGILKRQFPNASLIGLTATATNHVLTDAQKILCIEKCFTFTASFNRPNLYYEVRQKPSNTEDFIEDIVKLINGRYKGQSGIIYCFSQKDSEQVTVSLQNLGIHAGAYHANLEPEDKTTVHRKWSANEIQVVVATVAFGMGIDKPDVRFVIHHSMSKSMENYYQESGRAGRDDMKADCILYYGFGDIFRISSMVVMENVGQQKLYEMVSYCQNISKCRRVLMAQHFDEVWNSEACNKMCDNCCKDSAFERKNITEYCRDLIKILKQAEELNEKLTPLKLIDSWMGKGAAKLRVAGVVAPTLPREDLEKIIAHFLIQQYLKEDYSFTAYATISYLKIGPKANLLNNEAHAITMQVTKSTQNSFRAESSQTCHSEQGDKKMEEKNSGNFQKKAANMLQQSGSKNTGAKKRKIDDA
Procedure, shortened: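 RECQ1T1 50 nM; forked duplex (20 bp + 30-nt ss tails) 200 nM, ATP 2 mM final; pH 8.0, 2 mM MgCl2, 2.5 ug/ml poly(dI-dC); 15 min compound preincubation; discontinuous kinetic read over 2 h at RT.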

[18] = NCATS anti-infectives library activity on HEK293 viability as a counter-qHTS vs the C. elegans viability qHTS (AID 1745854);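 also: HEK293 cells exposed to compounds for 24 hr before the viability read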
Procedure, shortened: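 Counter-screen for cytotoxicity: HEK293, 24 hr, 37C, compounds up to 41.7 uM final (a dilution series, 1:5). Readout CellTiter-Glo luminescence, 10 min RT. Digitonin control, 83.3 uM final.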

[19] = target: Phospholipid hydroperoxide glutathione peroxidase GPX4 (Homo sapiens) (UniProt P36969); test: Primary qHTS Assay for Inhibitors of Recombinant Selenoprotein Glutathione Peroxidase 4 (GPX4) (AID 1845192); settings: outcome: dose series up to 50 µM unless noted; also: nearly all actives have a fitted effect of over 65% in size
Sequence of Phospholipid hydroperoxide glutathione peroxidase GPX4 (Homo sapiens) (P36969 whole entry, looked up): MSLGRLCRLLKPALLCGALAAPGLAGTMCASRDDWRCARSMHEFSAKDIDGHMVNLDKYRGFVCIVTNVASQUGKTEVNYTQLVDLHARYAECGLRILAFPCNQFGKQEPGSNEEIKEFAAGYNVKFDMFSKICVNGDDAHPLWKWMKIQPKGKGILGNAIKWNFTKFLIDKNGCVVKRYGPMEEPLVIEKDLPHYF
Procedure, shortened: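 qHTS, GR-coupled: GPX4 200 nM + cpd 30 min RT → GSH 1 mM, NADPH 0.5 mM, GR 100 nM → CHP 0.5 mM start; fluor 340/450 at t0 and t15 min; no-enzyme wells as control.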

[20] = qHTS Assay for Identification of Small Molecule Antagonists for NFkB Signaling Pathway (AID 895; active = well fitted inhibition curve with a large enough effect in the signal ratio, with a control signal flat, not every such curve was filed as active; the % refers to the signal ratio)
Procedure, shortened: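 NFkB-bla ME-180 cervical carcinoma cells with beta-lactamase reporter under NFkB response element; compounds added, then TNF alpha at 10 pM final (EC50), 5 h at 37 C. LiveBLAzer substrate 2 h, room temperature; emission 460/530 nm at 405 nm excitation.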

## Cc1sc(N)c(C(=O)c2cccc(C(F)(F)F)c2)c1C
[1]
  Potency: inactive
[2]
  outcome: inactive
[3]
  outcome: inactive

## CCCCC/C=C\C/C=C\C/C=C\C/C=C\CCCC(=O)O
[4]
  outcome: inactive
[5]
  outcome: inactive
[1]
  Potency: 49.8 µM (active)
[2]
  outcome: inactive
[3]
  outcome: inactive
[6]
  Potency: 44.1 µM (active)

## C[C@@H](/C=C\c1cccc(Oc2ccc(F)cc2)c1)N(O)C(N)=O
[7]
  Potency: 1.26 µM (active)
[8]
  Potency: 25.1 µM (active)
[9]
  Potency: inactive
[10]
  Potency: inactive
[11]
  Potency: inactive
[1]
  Potency: inactive
[2]
  outcome: inactive
[6]
  Potency: 44.1 µM (active)

## CCOC(=O)C1=C(C)NC(C)=C(C(=O)OC)[C@H]1c1cccc([N+](=O)[O-])c1
[12]; at 38 µM (top of the series)
  activity change, negative = inhibition: -24.5%
[4]
  outcome: inactive
[5]
  outcome: inactive
[1]
  Potency: inactive
[2]
  outcome: inactive

## COc1ccc2[nH]c(-c3ccccc3)c(CCNC(C)=O)c2c1
[1]
  Potency: inactive
[2]
  outcome: inactive
[3]
  outcome: inactive
[6]
  Potency: inactive

## NCCC[C@@H](N)C(=O)O
[12]; at 7.69 µM (top of the series)
  activity change, negative = inhibition: -2%

## c1ccc(-c2n[nH]c3c2oc2ccccc23)cc1
[13]
  Potency: inactive

## CC(C)=CCC/C(C)=C/CC/C(C)=C/CO
[7]
  Potency: inactive
[4]
  outcome: inactive
[5]
  outcome: inactive
[2]
  outcome: inactive
[3]
  outcome: inactive
[6]
  Potency: 31.2 µM (active)

## NC(N)=NN=Cc1c(Cl)cccc1Cl
[12]; at 17.2 µM (top of the series)
  activity change, negative = inhibition: -2.9%
[12]; at 38 µM (top of the series)
  activity change, negative = inhibition: 4.65%
[9]
  Potency: inactive
[11]
  Potency: inactive

## C[N+](C)(C)CCC(=O)c1cccc2ccccc12
[10]
  Potency: inactive
[11]
  Potency: inactive
[14]
  Potency: inactive
[15]
  Potency: inactive
[16]
  Potency: inactive
[17]
  Potency: inactive

## CCOC(=O)[C@@]12C[C@@H]1/C(=N/O)c1ccccc1O2
[12]; at 38 µM (top of the series)
  activity change, negative = inhibition: -6.63%
[9]
  Potency: inactive
[11]
  Potency: inactive
[1]
  Potency: inactive
[2]
  outcome: inactive
[3]
  outcome: inactive
[6]
  Potency: inactive

## N#CC(=C(/N)Sc1ccccc1N)/C(C#N)=C(\N)Sc1ccccc1N
[18]
  outcome: inactive

## CN[C@@H]1[C@H](O)[C@H](O[C@@H]2[C@H](O)[C@@H](O[C@H]3O[C@H]([C@@H](C)NC)CC[C@H]3N)[C@@H](N)C[C@H]2N)OC[C@]1(C)O
[13]
  outcome: inactive [at 9.52 µM]
[19]
  outcome: inactive [at 9.73 µM]

## CCC(C)(C)C(=O)O[C@@H]1C[C@@H](C)C=C2C=C[C@H](C)[C@H](CC[C@@H]3C[C@@H](O)CC(=O)O3)[C@H]21
[2]
  outcome: inactive
[3]
  outcome: inactive
[6]
  Potency: 49.4 µM (active)

## Cc1cccc([C@@H]2CN(C)CCc3c2cc(O)c(O)c3Cl)c1
[7]
  Potency: inactive
[20]
  Potency: inactive
[11]
  Potency: inactive

## CC(=O)[C@H]1[C@H](C#N)C[C@H]2[C@@H]3CC=C4C[C@@H](O)CC[C@]4(C)[C@H]3CC[C@@]21C
[12]; at 17.2 µM (top of the series)
  activity change, negative = inhibition: 5.31%

## CC1(C)C(=O)NC2=C1C(=O)C(=O)c1ccccc12
[8]
  Potency: 2.51 µM (active)

## O=C(O)[C@H]1CCCNC1
[8]
  Potency: inactive
[4]
  outcome: inactive
[9]
  Potency: inactive
[5]
  outcome: inactive
[10]
  Potency: inactive
[11]
  Potency: inactive

## N[C@H](Cc1ccc(Cl)cc1)C(=O)O
[12]; at 38 µM (top of the series)
  activity change, negative = inhibition: 25.5%
[4]
  outcome: inactive
[5]
  outcome: inactive
[10]
  Potency: inactive

## OCc1cc([C@@H](O)CNCCCCCCOCCCCc2ccccc2)ccc1O
[12]; at 38 µM (top of the series)
  activity change, negative = inhibition: 9.46%

## Cc1cccc(/C=C\c2ccccc2)n1
[8]
  Potency: 0.794 µM (active)
[9]
  Potency: 2 µM (active)
[11]
  Potency: inactive

## O=c1[nH]c2cc(Cl)ccc2c(O)c1-c1cccc(Oc2ccccc2)c1
[8]
  Potency: 6.31 µM (active)

## CCCCCC#CCC#CCC#CCC#CCCCC(=O)O
[12]; at 17.2 µM (top of the series)
  activity change, negative = inhibition: -11.4%

## CC#CCOC(=O)c1c(C)nc2sc3c(c2c1N)CC[C@@H](O)C3
[7]
  Potency: 3.16 µM (active)
[8]
  Potency: inactive
[9]
  Potency: inactive
[10]
  Potency: 5.01 µM (active)

## CCCCCCCCCCCCCCC[C@@H](O)[C@@H](N)CO
[8]
  Potency: 7.94 µM (active)

## CCCCOc1cc(C[C@@H]2CNC(=O)N2)ccc1OC
[12]; at 38 µM (top of the series)
  activity change, negative = inhibition: -11.4%
[4]
  outcome: inactive
[9]
  Potency: inactive
[5]
  outcome: inactive
[11]
  Potency: inactive

## c1ccc2sc(N3CCN(Cc4ccc5c(c4)OCO5)CC3)nc2c1
[7]
  Potency: 0.631 µM (active)

## O=C1c2ccccc2CC[C@H]1CNCCc1ccc(O)cc1
[8]
  Potency: 0.398 µM (active)

## O=C1C(=O)N(Cc2ccc(Cl)c(Cl)c2)c2ccccc21
[8]
  Potency: 3.98 µM (active)

## COc1ccc(OC)c2c(=S)c3ccccc3[nH]c12
[7]
  Potency: 7.94 µM (active)

## CNCCCCCCCCSc1nc(C(C)C)ccc1C(=O)c1cccs1
[7]
  Potency: 2.51 µM (active)
[8]
  Potency: 0.0063 µM (active)
